RORg inh: inhibitors of mouse ROR gamma transcriptional activity; P51450; actives 5.4% (n = 310,000); Potency, µM (titrated, usually from 53.6 µM), for the others: at the highest dose activity change, negative = inhibition, usual class: inhibitors; Drosophila S2 Gal4-RORgamma UAS-luciferase reporter, 20 h; note: nearly all actives have a fitted effect of over 60% in size
Target sequence (P51450 whole entry, looked up, the tested form may be a part): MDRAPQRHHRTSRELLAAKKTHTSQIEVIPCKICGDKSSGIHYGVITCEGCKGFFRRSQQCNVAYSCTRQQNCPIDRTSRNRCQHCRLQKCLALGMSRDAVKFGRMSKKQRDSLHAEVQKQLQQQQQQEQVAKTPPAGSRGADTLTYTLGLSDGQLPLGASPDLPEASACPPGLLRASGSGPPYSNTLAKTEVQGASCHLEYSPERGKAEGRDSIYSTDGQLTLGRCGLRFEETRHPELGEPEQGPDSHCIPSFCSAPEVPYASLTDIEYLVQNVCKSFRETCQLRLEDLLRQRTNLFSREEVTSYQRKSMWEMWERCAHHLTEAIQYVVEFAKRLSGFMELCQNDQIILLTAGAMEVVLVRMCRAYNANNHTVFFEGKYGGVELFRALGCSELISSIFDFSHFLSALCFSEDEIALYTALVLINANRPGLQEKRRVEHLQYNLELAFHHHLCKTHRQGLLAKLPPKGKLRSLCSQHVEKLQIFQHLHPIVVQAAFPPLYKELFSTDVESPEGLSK
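Drosophila S2 cells stably expressing Gal4-DBD/mouse RORγ fusion under metallothionein promoter plus UAS-luciferase; compound 1 h, then 700 uM CuSO4 induction for 20 h at ambient temperature; inhibition read as reduced luminescence.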
KinaseGlo FLuc: Kinase-Glo luciferase inhibition (counter-screen); Q27757; Kinase-Glo luciferase, ATP luminescence, 8 min; Potency, µM (top dose mostly 38.3 µM), without a hit: at the highest dose activity change, negative = inhibition, actives largely listed as inhibitors; actives 0.28% (n = 200,000); AID 1379; note: nearly all actives have a fitted effect of over 60% in size
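Substrate mix (final 50 mM imidazole pH 7.2, 50 mM KCl, 7 mM MgCl2, 10 uM ATP, 0.01% Tween 20, 0.05% BSA) plus pin-tool compound, then Kinase-Glo detection mix; 8 min ambient, luminescence read.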
VP16 counter: inhibits Gal4-VP16 luciferase reporter, ROR gamma counter-screen; Drosophila S2 Gal4-VP16 UAS-luciferase, luminescence, 20 h; Potency, µM (series often up to 53.6 µM), without a hit: top-dose activity, negative = inhibition, hits mostly inhibitors; actives 3.5% (n = 310,000); AID 2546;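 note: Gal4-VP16 expression switched on by copper sulfate through the metallothionein promoter; nearly all actives have a fitted effect of over 50% in size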
* marks the source's active call; other numbers are inactive results; ? = inconclusive; nt = not tested or not shown; [ ] = dose if it differs, or a comment. Rows were chosen to be rich in hits. Some 6.4% of all compounds tested hit in one or more screens of this group. Calls come from the whole dose curve; as a rule, active = well fitted curve in the direction sought with a large enough effect; inconclusive = small, poorly fitted or top-dose-only effect, or another doubt; inactive = no such curve, though single readings can be large; an effect the other way counts as inactive or inconclusive. % is set by controls: 0 for no effect and ±100 for the full control effect; potency is the fitted concentration of half-maximal effect.

SMILES | RORg inh | KinaseGlo FLuc | VP16 counter
CC1=C(C(=O)Nc2ccc(Cl)cc2)C2(CCCCC2)C(C(N)=O)C(=S)N1 (centres undefined) | -13% | 0% | 0%
COc1cccc(-c2nn(-c3ccccc3)cc2CN2CCCO2)c1 | -21% | -4% | -17%
C=CCN1C(=O)NC(c2ccccc2)(C(F)(F)F)S/C1=C(\C#N)c1nnc(N2CCOCC2)n1-c1ccccc1 (centres undefined) | 5.6µM* | -2% | 13µM*
O=C(N/N=C/c1cc(Cl)cc([N+](=O)[O-])c1O)c1ccc2c(c1)OCO2 | 0.79µM* | nt | 0.89µM*
COc1ccccc1OCC(=O)OC/C(O)=C(\C#N)c1nc2ccccc2[nH]1 | 11% | 0% | -5%
Fc1ccc(Br)cc1C1C=C(c2ccc(Br)s2)Nc2ncnn21 (centres undefined) | 35µM* | 5% | 3%[0.365 µM]
CC(=O)Nc1ccc(C(=O)Nc2ccc3c(c2)OCCO3)cc1 | -18% | nt | 0%
CSc1ccc(/C=N/NC(=O)c2cccc(O)c2)cc1 | -40% | ? | 2.2µM*
CCOC(=O)c1ccc(NC(=O)COC)cc1 | 9% | -1% | 21%
Cn1ncn2c(=O)c3c(nc12)-c1ccccc1CC31CCCC1 | 24% | nt | -1%
O=C(Nc1cccc(-c2cccc(Cl)c2)c1)C1CCN(Cc2ccc(CO)o2)CC1 | -25% | nt | -14%
Cc1cc(C)c2c(=O)n(CC(=O)Nc3ccc(Cl)cc3)sc2n1 | ? | nt | 13µM*
O=C(N/N=C/C1CC2CCC1C2)c1ccc2c(c1)OCO2 (centres undefined) | -7% | -6% | 9%
Cc1cc(/C(N)=N/OC(=O)Nc2ccc(Cl)cc2)no1 | 9% | nt | 0%
CC(C)CC(=O)NNC(=S)Nc1ccc(S(N)(=O)=O)cc1 | 18µM* | -2% | -3%[10 µM]
C/C(=N\NC(=O)c1cccc(F)c1)c1ccc(Br)s1 | 0.79µM* | -1% | 1.3µM*
N=c1scc(-c2ccccc2)n1/N=C/c1ccco1 | -27% | -8% | -7%
CC(C)c1ccc(NC(=O)Cn2nnc(C(=O)NCc3ccc4c(c3)OCO4)c2N)cc1 | -17% | nt | -5%
O=C(CCCn1c(=S)[nH]c2cc3c(cc2c1=O)OCO3)N1CCc2ccccc2C1 | 13µM* | 0% | ?
COc1cccc(-c2cn3nc4c(nc3n2)CCCC4)c1 | -21% | 10µM* | ?
CN(C(=O)Cc1ccccc1OC(=O)c1ccccc1)c1ccccc1I | -10% | nt | -5%
C/C(=N/Nc1nc(C)cc(-c2ccccc2)n1)c1ccco1 | 5µM* | -6% | 18µM*
Cc1nc2ccccc2cc1C(=O)N/N=C/c1ccco1 | ? | -7% | ?
CCCC(=O)Nc1nn(C)c2nc3c(C)cccc3cc12 | 5% | -2% | -11%
CC(c1ccncn1)N(C)Cc1nc(Cc2ccccc2F)no1 (centres undefined) | 15% | -1% | 3%
SMILES | RORg inh | KinaseGlo FLuc | VP16 counter
COc1ccccc1-c1nc2cc3ccccc3cc2nc1-c1ccccc1 | -23% | 0% | 18%
Cc1ccc(CNC(=O)C2CCCN(c3nc4ccsc4c(=O)s3)C2)cc1 (centres undefined) | -8% | 3% | 2%
Cc1ccc(COc2ccc(CNCCCN3CCCCCC3=O)cc2)cc1 | 0% | nt | 1%
COc1ccc(NC(=O)N2CCCCC2c2cccnc2)cc1 (centres undefined) | 30% | -2% | 12%
Cc1nc(N)sc1C(=O)N/N=C/c1c[nH]c2ccccc12 | 31% | -6% | 1%
O=C(Nc1ccc(N2CCCCC2)cc1)c1ccccn1 | 1.3µM* | 7.9µM* | 2µM*
O=C(NCCc1ccc(Cl)cc1Cl)c1cccnc1 | 11% | nt | -9%
NC(=O)c1ccccc1N1CCCCC1 | 7% | nt | 1%
CCOc1ccc(C(=O)Nc2ccc3c(c2)OCCO3)cc1OC | 2% | -14% | -12%
COC(=O)CNC(=O)c1cccc(-c2ccc(OC)cc2)c1 | 26% | -1% | -3%
Cc1nc2c(O)cccc2cc1CO | 10µM* | nt | ?
CCCCCCC1=Cc2cc(OC)c(OC)cc2C(C(C(C)=O)C(=O)OC)O1 (centres undefined) | 41%[10 µM] | nt | 10%[10 µM]
CC1=C2C3OC(=O)C(C)[C@@H]3CC[C@](C)(O)C2C2C3C4C5(C12)[C@H]1OC(=O)[C@@H](C)C1CC[C@]4(C)O[C@]5(C)[C@@H]3O (some centres undefined) | -1% | -3% | -10%
Cn1ccnc1C(O)(c1nnc(-c2ccccc2)o1)C(F)(F)F (centres undefined) | 7.1µM* | -2% | ?
Cc1ccc(Cc2nc(-c3ccccn3)no2)cc1 | -54% | -7% | -15%
COc1ccc(N(CC(=O)N2CCOCC2)S(C)(=O)=O)cc1Cl | -29% | nt | -2%
S=c1[nH]nc(CCc2ccccc2)n1-c1ccccc1 | 5.6µM* | 2% | 11µM*

From PubChem BioAssay
